ChEMBL document CHEMBL3988442, “University of Dundee, Small-Polar-MMV Screening Library” (2021)
In all, about 48,000 compounds went through this assay and about 13,000 (27%) showed an effect of 50% or more. The list shows a part of the results.

System: Wolbachia pipientis
Experiment: Anti-Wolbachia Cell-Based Screen
Type: functional
Set-up: scale not given: in the data most compounds retested in dose-response had high values
Settings: 5 µM

| Compound | Percent Effect |
| --- | --- |
| CCC(CNC(=O)c1nc(=O)[nH][nH]1)Oc1cccc(C(F)(F)F)c1 (stereo unspecified) | -1.128% |
| CC(C)NC(=O)[C@H]1C[C@@H]2[C@@H](C1)OCCN2Cc1ccco1.O=C(O)C(F)(F)F | 1.513% |
| COc1ccccc1CC1CCCN(CCC(N)=O)C1 (stereo unspecified) | -12.09% |
| c1cncc(-c2c[nH]c([C@@H]3COCCN3Cc3ccncc3)n2)c1 | -1.952% |
| COCCN1CCC(CNC(=O)C2(c3ccccc3)CCC2)C1 (stereo unspecified) | 100.1% |
| Cc1ncc(CN2CCN(c3ccc4nncn4n3)C(C)C2)s1 (stereo unspecified) | 100.4% |
| OCC1CCCN1c1cc(NCCc2c[nH]c3ccccc23)ncn1 (stereo unspecified) | 7.134% |
| CS(=O)(=O)N1CCc2ccc(=O)n(CCN3CCCC3)c2CC1.O=C(O)C(F)(F)F | 96.15% |
| CCn1nc(C)c2ccn(CC(=O)NC3CC3)c(=O)c21 | 112.9% |
| CC(C)Oc1cccc(CNC(=O)NC2(CO)CCCC2)c1 | 12.23% |
| Nc1nc(CCC(=O)N2C[C@@H](CN3CCCC3)C[C@H](CO)C2)n[nH]1 | -12.43% |
| Cc1cc(C)nc(N2CCN(Cc3cc4n(n3)CCNC4)CC2)n1 | 3.043% |
| CC(C)N1CCO[C@H]2CN(S(=O)(=O)c3ccc(C#N)cc3)C[C@H]21 | -6.179% |
| CC(C)(C)c1nnc(CN2CCN(C(=O)CC3CCCCC3)CC2)o1 | -4.944% |
| Cc1noc(CN2CCN(CCS(C)(=O)=O)CC2)n1 | -3.839% |
| Cc1ccc(CNC2(Cc3cc(-c4ccccc4)on3)COC2)o1 | -15.57% |
| Cc1ccc(N(Cc2ccco2)C(=O)CC2=NN(C)C(=O)C2)cc1 | 134.3% |
| CC(Nc1ccn(Cc2ccccn2)n1)C(=O)NC(C)(C)C (stereo unspecified) | 22.79% |
| COc1ccccc1CC1CCCN(CCC#N)C1 (stereo unspecified) | -6.976% |
| Cn1cc(Br)c(=O)c(NS(=O)(=O)c2cc(F)ccc2Cl)c1 | -8.345% |
| COc1ccc(-c2cnc3c(c2)CN(C2CC2)C(=O)CCN3)cc1 | 106.7% |
| CC(CNS(C)(=O)=O)c1ccc(F)c(F)c1 (stereo unspecified) | 0.4429% |

| Compound | Percent Effect |
| --- | --- |
| CCc1ncc2c(n1)CN(CC(=O)NCCOc1ccccc1)CC2 | -2.298% |
| O=C(c1ccc2nncn2c1)N1CCCC(n2ccnc2)C1 (stereo unspecified) | 105.7% |
| CC(C)c1nccn1CCn1cnc2ccsc2c1=O | 2.985% |
| O=C(NCc1cccnc1)NC1CCCN(c2ncccn2)C1 (stereo unspecified) | 12.61% |
| Cc1nc(-c2ccc(NCCc3ccc(O)cc3)nc2)[nH]c(=O)c1C | -6.931% |
| CC(C)c1cc(C(=O)NCCn2nc3ccccn3c2=O)n[nH]1 | 7.227% |
| CCCc1cc(C(=O)N2CCC3(CC2)CN(CCN(C)C)C(=O)O3)no1 | -10.71% |
| CC1CN(CC2CCCC2)CCN1c1ccc2nncn2n1 (stereo unspecified) | -0.9162% |
| CC1CCCCN1C1CN(c2ccnc(C(=O)NCc3ccco3)c2)C1 (stereo unspecified) | 0.5235% |
| CCN(CC)C(=O)CN1CCCC(c2nc(C)c3c(n2)N(C)CCC3)C1 (stereo unspecified) | 160% |
| NC(=O)c1csc(N2CCCC(c3n[nH]c(=O)n3-c3ccccc3)C2)n1 (stereo unspecified) | -8.892% |
| Cc1nn(CC(=O)N2CCCCC2Cn2cccn2)c(C)c1Cl (stereo unspecified) | -2.313% |
| O=S(=O)(c1ccccc1)N1CCCN(CCCn2ccnc2)CC1 | 1.416% |
| O=C(C1CCCCC1)N1CCC2(COc3ncccc3S(=O)(=O)N2)C1 (stereo unspecified) | 116.2% |
| NC(=O)C1CCCN1c1cc(N2CCc3ccccc3C2)ncn1 (stereo unspecified) | -10.01% |
| Cc1cccc(CN2CC3(CCN(C(N)=O)CC3)OCC2=O)n1 | 101.1% |
| Cc1nn(C)c(Cl)c1C1CCCN1CC(=O)NCc1ccccn1 (stereo unspecified) | -3.313% |
| CN1CCOCC12CCN(Cc1ccoc1)CC2.O=C(O)C(F)(F)F.O=C(O)C(F)(F)F | 109% |
| CN(C)CCOCC1CN(Cc2ccccn2)Cc2nnn(C)c21.O=C(O)C(F)(F)F.O=C(O)C(F)(F)F.O=C(O)C(F)(F)F (stereo unspecified) | 99.25% |
| Cc1ncc2c(n1)CN(CC(=O)Nc1nccs1)CC2 | 121.1% |
| Cn1ccc(C(=O)N2C[C@@H]3CN(CC4CC4)CCO[C@@H]3C2)n1.O=C(O)C(F)(F)F | -13.66% |
| Cn1ccc(C(=O)N2CCC(Cc3cnc4[nH]ccc4c3)C2)n1 (stereo unspecified) | 135.4% |

| Compound | Percent Effect |
| --- | --- |
| O=C(NCC1CCOC1)c1ccc(OCC(F)(F)F)nc1 (stereo unspecified) | -6.921% |
| CCS(=O)(=O)CCN1CCN(C(C)c2cccnc2)CC1 (stereo unspecified) | 4.9% |
| CNc1nccc(-c2cn(C)nc2C)n1 | 5.366% |
| CCN(CC)C(=O)c1ccn(COc2ccccc2)n1 | -3.664% |
| Cc1cc(NC(=O)N2CCOCC2)nn1-c1ccccc1Cl | -5.01% |
| CC(C)CN(Cc1ccc(-n2cncn2)cc1)Cc1ccccn1 | 111.5% |
| CN1CCN(CCCN(C)S(=O)(=O)CC2CCCCC2)CC1 | -9.559% |
| O=C(NCCNc1ncccn1)N1CC=C(c2ccccc2)CC1 | 13.59% |
| Cc1ccc(C(=O)Nc2cc(C(N)=O)ccc2CN(C)C)cc1Cl | -14.19% |
| Cc1nc(CN2CCCC(Nc3ncnc4ccccc34)C2)no1 (stereo unspecified) | -16.22% |
| CCN1CCC(Cn2ccc3ccc(C(=O)OC)cc3c2=O)C1 (stereo unspecified) | -7.454% |
| Cc1nc(N2CCN(C)CC2)ncc1C(=O)N1CCC(O)(CO)CC1 | -3.993% |
| Cn1ccc(C(=O)N2CCC3(CCN3c3ncccn3)C2)n1.O=C(O)C(F)(F)F (stereo unspecified) | 111.1% |
| O=C(O)C(F)(F)F.c1coc(CN2Cc3ccnn3CC(COCC3CC3)C2)c1 (stereo unspecified) | 5.412% |
| O=C(NCc1cccs1)C1CCCN(c2cc(-n3cncn3)ncn2)C1 (stereo unspecified) | -5.792% |
| O=C(CCNC(=O)C1CCCC1)NCc1cccnc1-n1cncn1 | -1.584% |
| COc1ccc(OCC2CCCN(c3nc(CO)cs3)C2)cc1 (stereo unspecified) | 99.62% |
| CCn1cc(-c2cc(C(F)F)n3nc(CC(=O)O)nc3n2)cn1 | 108.3% |
| CNC(=O)[C@@]12CCCN(c3ncccn3)[C@@H]1CN(c1ncc(C)cn1)C2 | -6.772% |
| CC(C)c1noc(CS(=O)(=O)CC(=O)NCc2cccs2)n1 | -1.009% |
| COc1ccc(C)cc1C(C)NS(=O)(=O)c1ccc2c(c1)CCC(=O)N2 (stereo unspecified) | -0.1201% |
| Nc1nc2c(c(NC(=O)Nc3cccc(Cl)c3)n1)CCCC2 | 7.303% |
